Measurements taken from the supplement of paper PMC7411054.
Counter-ions that a name gives are not always drawn.

What was measured:
Test in all cases: phenotypically active (imaging signature differs from DMSO and reproducible) at any of 0.3-9 uM (binary (1 = active, 0 = inactive)); higher = active
Details in all cases: treatment time: 24 h
[1] = test system: A549-ACTB-RAB5A
In short: (§1)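 Each of fifteen gene-edited A549, HepG2 and WPMY1 reporter lines, marked with BFP for segmentation and GFP and RFP/FusionRed, was treated in four wells at 0.3, 1, 3 or 9 µM for 24 h prior to live imaging. Normalisation of per-well live-cell features used solvent control wells. Deviation needed ≥3 of 4 wells beyond the 95th percentile of control Euclidean distances, and reproducibility needed a median replicate Pearson correlation above the 95th percentile of non-replicates. Both were required for phenotypic activity.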

[2] = test system: A549-CANX-COX4
In short: as §1

[3] = test system: A549-GM130-SQSTM1
In short: as §1

[4] = test system: A549-TP53BP1-CLTA
In short: as §1

[5] = test system: A549-TUBA1B-RELA
In short: as §1

[6] = test system: HepG2-ACTB-RAB5A
In short: as §1

[7] = test system: HepG2-CANX-COX4
In short: as §1

[8] = test system: HepG2-GM130-SQSTM1
In short: as §1

[9] = test system: HepG2-TP53BP1-CLTA
In short: as §1

[10] = test system: HepG2-TUBA1B-RELA
In short: as §1

[11] = test system: WPMY1-ACTB-RAB5A
In short: as §1

[12] = test system: WPMY1-CANX-COX4
In short: as §1

[13] = test system: WPMY1-GM130-SQSTM1
In short: as §1

[14] = test system: WPMY1-TP53BP1-CLTA
In short: as §1

[15] = test system: WPMY1-TUBA1B-RELA
In short: as §1

Measured: phenotypically active

Cc1ccc(-c2nc3ccc(C)cn3c2CC(=O)N(C)C)cc1 [zolpidem]
inactive: [1] 0 | [2] 0 | [3] 0 | [4] 0 | [5] 0 | [6] 0 | [7] 0 | [8] 0 | [9] 0 | [10] 0 | [11] 0 | [12] 0 | [13] 0 | [14] 0 | [15] 0

C=C[C@H]1C[N@@]2CC[C@H]1C[C@H]2[C@H](O)c1ccnc2ccccc12 [(-)-Cinchonidine]
inactive: [1] 0 | [2] 0 | [3] 0 | [4] 0 | [5] 0 | [6] 0 | [7] 0 | [8] 0 | [9] 0 | [10] 0 | [11] 0 | [12] 0 | [13] 0 | [14] 0 | [15] 0

CC1=C2[C@H]3OC(=O)[C@@H](C)[C@@H]3CC[C@@]2(C)C=CC1=O [alpha-Santonin]
inactive: [1] 0 | [2] 0 | [3] 0 | [4] 0 | [5] 0 | [6] 0 | [7] 0 | [8] 0 | [9] 0 | [10] 0 | [11] 0 | [12] 0 | [13] 0 | [14] 0 | [15] 0

CO[C@H]1C=C2CCN(C)[C@H]2[C@@H]2c3cc4c(cc3[C@@H](O)O[C@@H]21)OCO4 [Unsevine]
inactive: [1] 0 | [2] 0 | [3] 0 | [4] 0 | [5] 0 | [6] 0 | [7] 0 | [8] 0 | [9] 0 | [10] 0 | [11] 0 | [12] 0 | [13] 0 | [14] 0 | [15] 0

C/C(O)=C(/C#N)C(=O)Nc1cc(Br)ccc1Br
inactive: [1] 0 | [2] 0 | [3] 0 | [4] 0 | [5] 0 | [6] 0 | [7] 0 | [8] 0 | [9] 0 | [10] 0 | [11] 0 | [12] 0 | [13] 0 | [14] 0 | [15] 0

CCN(CC)C(C)C(=O)c1ccccc1 (stereo not given) [amfepramone]
inactive: [1] 0 | [2] 0 | [3] 0 | [4] 0 | [5] 0 | [6] 0 | [7] 0 | [8] 0 | [9] 0 | [10] 0 | [11] 0 | [12] 0 | [13] 0 | [14] 0 | [15] 0

C[C@@H]1O[C@H](C[N+](C)(C)C)C[C@H]1O [(+)-Muscarine iodide]
inactive: [1] 0 | [2] 0 | [3] 0 | [4] 0 | [5] 0 | [6] 0 | [7] 0 | [8] 0 | [9] 0 | [10] 0 | [11] 0 | [12] 0 | [13] 0 | [14] 0 | [15] 0

CC(C)CC(N(C)C)C1(c2ccc(Cl)cc2)CCC1 (stereo not given) [sibutramine]
inactive: [1] 0 | [2] 0 | [3] 0 | [4] 0 | [5] 0 | [6] 0 | [7] 0 | [8] 0 | [9] 0 | [10] 0 | [11] 0 | [12] 0 | [13] 0 | [14] 0 | [15] 0

C[C@@H](N)[C@@H](O)c1ccccc1 [phenylpropanolamine]
inactive: [1] 0 | [2] 0 | [3] 0 | [4] 0 | [5] 0 | [6] 0 | [7] 0 | [8] 0 | [9] 0 | [10] 0 | [11] 0 | [12] 0 | [13] 0 | [14] 0 | [15] 0

C[N+]1([O-])[C@@H]2C[C@@H](OC(=O)[C@H](CO)c3ccccc3)C[C@H]1[C@@H]1O[C@@H]12 (stereo not given in full) [Genoscopolamine HBr]
inactive: [1] 0 | [2] 0 | [3] 0 | [4] 0 | [5] 0 | [6] 0 | [7] 0 | [8] 0 | [9] 0 | [10] 0 | [11] 0 | [12] 0 | [13] 0 | [14] 0 | [15] 0

CCCCCCCCCC(=O)O[C@H]1CC[C@H]2[C@@H]3CCC4=CC(=O)CC[C@@H]4[C@H]3CC[C@]12C [nandrolone-decanoate]
inactive: [1] 0 | [2] 0 | [3] 0 | [4] 0 | [5] 0 | [6] 0 | [7] 0 | [8] 0 | [9] 0 | [10] 0 | [11] 0 | [12] 0 | [13] 0 | [14] 0 | [15] 0

N[C@H]1C[C@@H]1c1ccccc1 [tranylcypromine]
inactive: [1] 0 | [2] 0 | [3] 0 | [4] 0 | [5] 0 | [6] 0 | [7] 0 | [8] 0 | [9] 0 | [10] 0 | [11] 0 | [12] 0 | [13] 0 | [14] 0 | [15] 0

Cc1ccc(C[N+](C)(C)C)o1 [5-Methylfurmethiodide]
inactive: [1] 0 | [2] 0 | [3] 0 | [4] 0 | [5] 0 | [6] 0 | [7] 0 | [8] 0 | [9] 0 | [10] 0 | [11] 0 | [12] 0 | [13] 0 | [14] 0 | [15] 0

CCCN1CCC[C@@H]2Cc3n[nH]cc3C[C@H]21 [(-)-Quinpirole hydrochloride]
inactive: [1] 0 | [2] 0 | [3] 0 | [4] 0 | [5] 0 | [6] 0 | [7] 0 | [8] 0 | [9] 0 | [10] 0 | [11] 0 | [12] 0 | [13] 0 | [14] 0 | [15] 0

CC(C)N(CCC(C(N)=O)(c1ccccc1)c1ccccn1)C(C)C (stereo not given) [disopyramide]
inactive: [1] 0 | [2] 0 | [3] 0 | [4] 0 | [5] 0 | [6] 0 | [7] 0 | [8] 0 | [9] 0 | [10] 0 | [11] 0 | [12] 0 | [13] 0 | [14] 0 | [15] 0

COc1ccc2c3c1O[C@H]1C(=O)CC[C@@]4(O)[C@@H](C2)N(C)CC[C@]314 [oxycodone]
inactive: [1] 0 | [2] 0 | [3] 0 | [4] 0 | [5] 0 | [6] 0 | [7] 0 | [8] 0 | [9] 0 | [10] 0 | [11] 0 | [12] 0 | [13] 0 | [14] 0 | [15] 0

COc1cc(C(=O)O[C@H]2C[C@H]3CC[C@@H](C2)N3C)ccc1O [Fillalbin]
inactive: [1] 0 | [2] 0 | [3] 0 | [4] 0 | [5] 0 | [6] 0 | [7] 0 | [8] 0 | [9] 0 | [10] 0 | [11] 0 | [12] 0 | [13] 0 | [14] 0 | [15] 0

COc1ccc(C(=O)OC2C[C@H]3CC[C@H](C2)N3C)cc1OC (stereo not given in full) [Convolamine hydrochloride]
inactive: [1] 0 | [2] 0 | [3] 0 | [4] 0 | [5] 0 | [6] 0 | [7] 0 | [8] 0 | [9] 0 | [10] 0 | [11] 0 | [12] 0 | [13] 0 | [14] 0 | [15] 0

Oc1ccc2c3c1O[C@H]1[C@@H](O)CC[C@@]4(O)[C@@H](C2)N(CC2CCC2)CC[C@]314 [nalbuphine]
inactive: [1] 0 | [2] 0 | [3] 0 | [4] 0 | [5] 0 | [6] 0 | [7] 0 | [8] 0 | [9] 0 | [10] 0 | [11] 0 | [12] 0 | [13] 0 | [14] 0 | [15] 0

COc1ccc2c(c1OC)C(=O)O[C@@H]2[C@H]1c2cc3c(cc2CCN1C)OCO3 [Hydrastine]
inactive: [1] 0 | [2] 0 | [3] 0 | [4] 0 | [5] 0 | [6] 0 | [7] 0 | [8] 0 | [9] 0 | [10] 0 | [11] 0 | [12] 0 | [13] 0 | [14] 0 | [15] 0

CN1[C@@H]2CC(=O)C[C@H]1[C@H](O)C2 [6-Hydroxytropinone]
inactive: [1] 0 | [2] 0 | [3] 0 | [4] 0 | [5] 0 | [6] 0 | [7] 0 | [8] 0 | [9] 0 | [10] 0 | [11] 0 | [12] 0 | [13] 0 | [14] 0 | [15] 0

C/C=C1/C[N+]2(C)CC[C@]34C(=C(C=O)[C@H]1C[C@@H]32)Nc1ccccc14 (stereo not given in full) [Fluorocurarine chloride]
inactive: [1] 0 | [2] 0 | [3] 0 | [4] 0 | [5] 0 | [6] 0 | [7] 0 | [8] 0 | [9] 0 | [10] 0 | [11] 0 | [12] 0 | [13] 0 | [14] 0 | [15] 0

CC1=C(O)C(=O)[C@@H]2O[C@@H]2C1=O [(-)-Terreic acid]
inactive: [1] 0 | [2] 0 | [3] 0 | [4] 0 | [5] 0 | [6] 0 | [7] 0 | [8] 0 | [9] 0 | [10] 0 | [11] 0 | [12] 0 | [13] 0 | [14] 0 | [15] 0
